Assay outcomes from PubChem.
Shown are actives, neighbours in structure and some others; about 21% of the full set was active somewhere.
ELG1 DNA repair – ELG1-dependent DNA repair inhibition. HEK293T ELG1-luciferase reporter, luminescence, 16 h; DNA damage induced by 5-fluorouridine. Potency, µM (series often up to 46.1 µM), inactives show top-dose activity change, negative = inhibition, most hits filed as inhibitors. 330,000 compounds, 2.3% hits. AID 504467; note: potency is the fitted concentration of half-maximal effect; nearly all actives have a fitted effect of over 55% in size
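Reporter activity after DNA damage by 5-fluorouridine is monitored. Compound-treated cells incubate 16 hr at 37 °C, then ONE-Glo is added for 30 min before luminescence reading.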
TDP1 cell noCPT – qHTS for Inhibitors of human tyrosyl-DNA phosphodiesterase 1 (TDP1): qHTS in cells in absence of CPT; DT40 Tdp1-/- hTDP1 cells, no CPT, ATP luminescence, 48 h; Potency, µM (doses to about 46.2 µM), without a hit: at the highest dose activity change, negative = growth inhibition, most hits filed as inhibitors; 420,000 compounds, 15% hits; note: potency is the fitted concentration of half-maximal effect; nearly all actives have a fitted effect of over 55% in size
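No-CPT arm: Tdp1-/-;hTDP1 DT40 cells (400/well) plus compounds, incubated ≥48 hr at 37 °C. Readout CellTiter-Glo luminescence.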
TDP1 cell CPT – DT40-hTDP1 cell growth loss with CPT. chicken DT40 Tdp1-/-;hTDP1 cells + 20 nM CPT, ATP luminescence, 48 h. Potency, µM (doses to about 46.2 µM), for inactives: at the highest dose activity change, negative = growth inhibition, hits mostly inhibitors. 420,000 compounds, 12% hits. AID 686979; note: potency is the fitted concentration of half-maximal effect; nearly all actives have a fitted effect of over 55% in size
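Chicken DT40 Tdp1-/- cells complemented with human TDP1, 400 cells/well, exposed to compounds plus 20 nM camptothecin for at least 48 h at 37 C; viability read as ATP content by CellTiter-Glo luminescence.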
Gal4-VP16 FLuc – counter-screen for ROR gamma inhibitors: Gal4-VP16 reporter; Drosophila S2 Gal4-VP16 UAS-luciferase, luminescence, 20 h; Potency, µM (doses to about 53.6 µM), for inactives: at the highest dose activity, negative = inhibition, most hits filed as inhibitors; 310,000 compounds, 3.5% hits; AID 2546;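 note: Gal4-VP16 expression switched on by copper sulfate through the metallothionein promoter; potency is the fitted concentration of half-maximal effect; nearly all actives have a fitted effect of over 50% in size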
RORgamma inh – ROR gamma (mouse) transcription inhibition; Drosophila S2 Gal4-RORgamma UAS-luciferase reporter, 20 h; 310,000 compounds, 5.4% hits; AID 2551; Potency, µM (top dose mostly 53.6 µM), for inactives: at the highest dose activity change, negative = inhibition, most hits filed as inhibitors; note: potency is the fitted concentration of half-maximal effect; nearly all actives have a fitted effect of over 60% in size
Target sequence (P51450 whole entry, looked up, the tested form may be a part): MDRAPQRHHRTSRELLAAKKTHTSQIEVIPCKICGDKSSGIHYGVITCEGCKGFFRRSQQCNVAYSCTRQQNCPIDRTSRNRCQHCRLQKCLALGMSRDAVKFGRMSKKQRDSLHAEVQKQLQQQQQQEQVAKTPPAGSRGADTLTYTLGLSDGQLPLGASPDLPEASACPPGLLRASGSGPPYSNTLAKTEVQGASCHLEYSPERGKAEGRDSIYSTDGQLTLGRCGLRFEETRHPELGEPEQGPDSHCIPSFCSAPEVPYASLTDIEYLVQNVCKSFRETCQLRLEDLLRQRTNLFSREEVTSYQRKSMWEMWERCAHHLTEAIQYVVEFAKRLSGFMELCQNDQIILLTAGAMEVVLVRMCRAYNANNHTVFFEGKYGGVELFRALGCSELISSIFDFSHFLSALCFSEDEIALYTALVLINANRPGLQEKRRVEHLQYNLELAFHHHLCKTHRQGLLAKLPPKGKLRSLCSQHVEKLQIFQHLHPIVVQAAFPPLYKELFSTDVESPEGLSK
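Drosophila S2 cells stably expressing Gal4-DBD/mouse RORγ fusion under metallothionein promoter plus UAS-luciferase; compound 1 h, then 700 uM CuSO4 induction for 20 h at ambient temperature; inhibition read as reduced luminescence.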
IL-1B inflam inh – blocks inflammasome-driven IL-1 beta release | AID 743279 | 360,000 compounds, 4.7% hits | activity change, % at 57.5 µM | THP-1 LPS/ATP IL-1B secretion, AlphaLISA, 16 h; stronger effect = lower value; in the data active = activity change below about -50%; inconclusive = mostly about -30% to -49%
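Secreted IL-1B measured by AlphaLISA bead assay after 16 h compound exposure of THP-1 cells; compounds (final up to 57.5 uM) added 1 h before LPS (250 ng/mL) and ATP (1.25 mM) stimulation; lower signal means less secretion.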
Active calls of the source: *; u = inconclusive; x = not tested or not shown. Unless noted, calls come from the whole dose curve; as a rule, active = well fitted curve in the direction sought with a large enough effect; inconclusive = small, poorly fitted or top-dose-only effect, or another doubt; inactive = no such curve, though single readings can be large; an effect the other way counts as inactive or inconclusive. % is set by controls: 0 for no effect and ±100 for the full control effect.

SMILES	ELG1 DNA repair	TDP1 cell noCPT	TDP1 cell CPT	Gal4-VP16 FLuc	RORgamma inh	IL-1B inflam inh
CCn1nc(C)cc1C(=O)NC1CCCc2c1cnn2-c1ccc(C)c(C)c1 (configuration not stated)	-6%	u	u	u	25%	24
Oc1ccccc1C=NNc1nc2ccccc2s1	x	0.052µM*	0.065µM*	x	x	u
CC(=O)Nc1ccc(-c2ccnc3c2CC(C)(C(=O)Nc2cccc(Oc4ccccc4)c2)O3)cc1 (configuration not stated)	x	16µM*	26µM*	x	x	-22
Cc1cc(C(=O)COC(=O)c2ccc[nH]c2=O)c(C)n1-c1ccc(F)cc1	u	u	-4%	7.1µM*	10µM*	25
Cc1nc2ccccn2c1-c1csc(Nc2cccc(C(=O)O)c2)n1	1%	-8%	2%	4%	0%	30
CCN(CC)S(=O)(=O)c1ccc(N2CCCCC2)c(NC(=O)/C=C/c2cc(OC)c(OC)c(OC)c2)c1	-18%	12µM*	u	-3%	23%	0
OC(c1ccccc1)(c1ccc(F)cc1)C(c1ccccc1)N1CCOCC1 (configuration not stated)	9%	18µM*	16µM*	-2%	19%	-2
N#Cc1ccc(CN2CCCC3(CCNCC3)C2)cc1	x	u	u	12%	-8%	x
CN(C)S(=O)(=O)c1ccc(NC(=O)C2CC(=O)N(Cc3ccccc3Cl)C2)cc1 (configuration not stated)	-7%	0%	8%	x	x	13
CCN1CCC(N(Cc2cccc(OC)c2)C(=O)Nc2cccc(C)c2C)CC1	x	23µM*	u	x	x	x
Cc1ccnc(Nc2nc(-c3ccc(F)cc3)cs2)c1	u	u	u	u	11µM*	-93*
O=C(C[C@@H]1C[C@H]2c3cc(NC(=O)C4CCC4)ccc3O[C@H]2[C@@H](CO)O1)NCc1ccc(-c2ccccc2)cc1	x	21µM*	18µM*	x	x	5
CCOC(=O)c1cccc(Nc2cc(-c3ccccc3)ncn2)c1	x	15µM*	15µM*	x	x	x
Cc1cccc(N2CCN(C(=S)NCc3ccco3)CC2)c1C	-7%	u	-40%	-4%	-35%	-28
COc1ccc(OCC(O)CNC(=O)Nc2ccc(C(C)(C)C)cc2)cc1 (configuration not stated)	u	-28%	-10%	2%	23%	4
COc1ccc(NC(=O)CCC(=O)N2CCOCC2)c([N+](=O)[O-])c1	2%	2%	-4%	-13%	-15%	0
CCc1c(C)nc2ncnn2c1N1CCC(C(=O)NCc2cccs2)CC1	-8%	u	23µM*	0%	8%	31
O=C(C1CCCN1S(=O)(=O)c1ccc(Cl)c(Cl)c1)N1CCOCC1 (configuration not stated)	-4%	-13%	-16%	6%	-2%	-23
COCCN(C(=O)COC(=O)CNC(=O)c1ccc(C)cc1)c1c(N)n(Cc2ccccc2)c(=O)[nH]c1=O	x	2%	15%	x	x	11
Cc1cc(N2CCCCC2)nc(SCC(=O)c2ccccc2)n1	u	12µM*	u	20%	-7%	-27
CCC1CCCCN1c1nc2c(C=O)c(C)nn2c2ccccc12 (configuration not stated)	u	16µM*	21µM*	-3%	u	-30
